The campaign covered roughly 38,000 compounds. About 1,200 (3.2%) showed an effect of 50% or more. The median lay at about -58%. The sample as a whole holds a higher share of strong results than the screen did.
system: Plasmodium falciparum; experiment: Calibr Malaria Delayed Death Assay SOP; format: functional, organism-based; parameters: scale not given: in the data most compounds retested in dose-response had high values; details: concentration 4.99e-06 (unit not given; other assays of the set use mol/L)

SMILES	Percent Effect [%]
Cc1c(COC(C)C)cccc1NC(=O)N1CC[C@H](O)C1	-81.26
O=C(c1cc(-c2ccn(CC3CC3)n2)n2ccccc12)N1CCCO1	-90.15
O=C(CCC1CCCO1)NCCCC(=O)Nc1ccc(Cl)cc1 (configuration not stated)	-199.2
CCC[C@H]1CN(S(=O)(=O)c2cc(C)ccc2C)C[C@@H]1N	67.41
Cc1nn(C)c(C)c1CN1CCNCC1	-151.9
CCN(CC1CN(Cc2c(C)noc2C)CCO1)c1cccnn1 (configuration not stated)	-53.53
O=C(Cn1ccc2c(Cl)cccc21)N1CCCC1	-3.751
COc1c(CNC2(c3ccc(Cl)cc3)CCC2)c(C)nn1C	58.68
CNC(=O)CNC(=O)Nc1cc(-c2ccccc2)ns1	-97.73
Cc1nc(-c2cccnc2)ncc1C(=O)N1CCCC(N(C)C)CC1 (configuration not stated)	-60.09
Cn1cnnc1CNC(=O)C1CCCN(Cc2cccc(F)c2)C1 (configuration not stated)	-147.7
COCCN1CCC2(CC1)CC(OCC1CC1)c1ccc(C)cc12 (configuration not stated)	40.12
Cc1cc(N2CCC(N(C)C(=O)c3cccs3)CC2)nc(C)n1	-45.9
c1ccc(-n2cnnc2CCCN2CCOCC2)cc1	-26.23
C[C@@H]1CN(C2(C(=O)N3CCOCC3)Cc3ccccc3C2)C[C@H](C)O1	-24.87
CS(=O)(=O)NC1CCCN(Cc2ccc(OCc3ccccn3)cc2)C1 (configuration not stated)	-34.46
O=C(O)C(F)(F)F.O=C(c1ccoc1)N1CCOCC2(CCN(C3CCOCC3)C2)C1 (configuration not stated)	-39.42
CCCN1CCC2(CC1)COc1ccccc1S(=O)(=O)N(CC1CC1)C2.O=C(O)C(F)(F)F	-32.31
Cc1ccccc1C(=O)N1CCCn2cnc(CN3CCCC3=O)c2C1	-111.5
CC(C)c1nc(C2CCCN(c3nccc(C(F)(F)F)n3)C2)no1 (configuration not stated)	-82.41
O=C(C1CC2(CCNCC2)CN1)N1CCN(c2cccc(Cl)c2Cl)CC1 (configuration not stated)	78.29
COCCN1CCC(CNC(=O)Nc2ccc(F)c(Cl)c2)C1 (configuration not stated)	-33.14
Cc1nccn1-c1ccc(C(C)NCCc2ccccn2)cc1 (configuration not stated)	9.885
COCCN(c1cc(C)nc2nc(C(F)(F)F)nn12)C1CCCC1	-69.88
O=C(CNc1cc(-n2cnnn2)ccc1F)Nc1ccccc1Cl	-49.6
Cn1ccnc1CN1CCN(CC(O)c2ccc(F)c(F)c2)CC1 (configuration not stated)	-68.2

SMILES	Percent Effect [%]
O=C(C1CCOCC1)N1C[C@H](OCc2cccnc2)[C@H]2COC[C@H]21	-121.2
N#CCCN(CCC#N)Cc1ccc(Br)c2cccnc12	-154.3
O=C(c1ccc2c(c1)COC2)N1CCCN(Cc2cscn2)CC1	-90.53
C[C@@H]1CN(C2CCN(Cc3nn(C)c4cccc(Cl)c34)CC2)C[C@H](C)O1	-11.21
CC(C)n1cnnc1CN(C)C(=O)C1CCCN(C2CCN(C)CC2)C1 (configuration not stated)	-93.39
CN1C(Cn2cccn2)C[C@@H]2CN(C(=O)c3cccc(C#N)c3)CC[C@@H]21.O=C(O)C(F)(F)F.O=C(O)C(F)(F)F (some centres not stated)	-96.07
Cc1ccc(-c2nc(CN3CCCC(Cn4cncn4)C3)co2)cc1 (configuration not stated)	-95.97
Cn1cc(CNCC(c2ccc(Cl)cc2)n2cccn2)cn1 (configuration not stated)	16.07
O=C(O)C(F)(F)F.O=C([C@H]1C[C@H]2OCC[C@H]2N(Cc2ccoc2)C1)N1CCCCO1	-83.93
CC(C)NC(=O)N1CC[C@@H](N(C)C)[C@@H]1Cc1ccccc1.O=C(O)C(F)(F)F	14.09
Fc1cccc(C(NCc2ncc[nH]2)c2ccccn2)c1 (configuration not stated)	91.42
CCN1CCC2(CC1)CC(CC(=O)N(C)C)c1ccc(F)cc12 (configuration not stated)	-67.07
O=C1CCN(C(=O)CCc2ccc(Cl)cc2Cl)CCN1	-159.9
Cc1oncc1C(=O)NCC1(O)CCc2ccccc2C1 (configuration not stated)	-85.49
Cc1cc2cccc(NC(=O)N3CCC(N(C)C)C3)c2o1 (configuration not stated)	-83.5
Cc1ccc(CN(CCN(C)C)Cc2nc3ccccc3[nH]2)s1	60.93
Cc1cc(C)cc(NC(=O)CC2CN(Cc3ccccc3)CCO2)c1 (configuration not stated)	-128.2
COCCN1CCC(CNC(=O)C2(c3ccccc3)CCC2)C1 (configuration not stated)	-3.533
CCOc1ccc(S(=O)(=O)N(CCOC)Cc2ccncc2)cc1F	-28.24
CC(C)N(C)[C@@H]1CCN(S(C)(=O)=O)[C@H]1Cc1ccccc1	53.16
Clc1cc(NCc2nccs2)nc2[nH]ccc12	-79.81
CC(O)CN1CCN(Cc2cccc(C#N)c2)CC1 (configuration not stated)	12.6
CC(CNS(=O)(=O)CCCC#N)c1ccsc1 (configuration not stated)	-35.87
Cc1ccc2c(c1)C1(CCNCC1)CC2OCC1CC1 (configuration not stated)	44.42
COc1ccc(CNC(C)c2cccc(Br)c2)c(OC)c1OC.Cl (configuration not stated)	66.18
Fc1ccc(CN2CCn3cc(Cn4cccn4)nc3C2)cc1.O=C(O)C(F)(F)F	43.38

SMILES	Percent Effect [%]
Cc1nccn1CC1CCCN(C(=O)Cc2ccsc2)C1 (configuration not stated)	-60.26
CCn1cc(S(=O)(=O)N2CCCC2c2ccc(C)o2)cn1 (configuration not stated)	-154.6
OCC1CCCN(Cc2c(C3CCCC3)[nH]c3ncccc23)C1 (configuration not stated)	11.34
COc1coc(C(=O)Nc2nc(-c3ccncc3)cs2)cc1=O	-115.6
O=C(O)C(F)(F)F.O=C(O)C(F)(F)F.c1coc(CN2CCCn3c(CN4CCOCC4)nnc3C2)c1	-56.94
COc1cc(CNC(C)Cn2cccn2)cc(OC)c1OC.Cl (configuration not stated)	-15.53
COc1cccc(CN2CCCCCC2c2cccs2)c1OC (configuration not stated)	-76.96
Cc1cnn(CCC(=O)N2CCCN(c3ccccc3C#N)CC2)c1	-36.97
Cc1ccc(C(=O)N2CCCCC2CN(C)C)cc1 (configuration not stated)	-61.09
CCn1ccnc1CNCC(c1ccc(C)s1)N1CCOCC1 (configuration not stated)	52.86
O=c1n(Cc2ccccc2F)nc2ncccn12	-19.66
CNc1nc(C)cc(NCc2cc(C)cc3c(C)c(C)[nH]c23)n1	92.52
CS(=O)(=O)Cc1ccccc1NCc1cc(Cl)ccc1Cl	-167.2
N#Cc1cc(F)c(NCc2ccc(F)cc2)c(F)c1	-56.06
Cn1cc(CN2CCn3cc(Cn4cccn4)nc3C2)cn1.O=C(O)C(F)(F)F	-116.7
Cc1cccc(NC(=O)CN2C(=O)CC(C)(C)c3ccccc32)n1	-54.59
O=C(N1CCCC(n2cncn2)C1)C1(c2ccc(Cl)cc2)CCC1 (configuration not stated)	-26.48
CC(C)c1nnc(CN(C)Cc2ccccc2-c2ccccc2)o1	-137.8
O=C(NCCCn1cccn1)C1(c2cccc(Cl)c2)CC1	-36.51
CN(Cc1cccnc1)c1nccc(N2CCN[C@H]3CS(=O)(=O)C[C@H]32)n1	-59
Cc1cc(SCC(N)=O)nc(-c2ccc(F)cc2)n1	0.2782
Cc1nn(C)c2nc(NCCCN3CCCC(CO)C3)sc12 (configuration not stated)	-120
Cc1noc(C)c1CN1C[C@H]2CNC[C@H]2C1	5.878
CC(=O)N1CCCN(CCn2nc3ccccn3c2=O)CC1	-130.1
CN(Cc1ccc(-n2cccn2)cc1)c1nc(N)nc2c1CCNCC2	57.31
CCc1cc(N2CCC(NCCc3ccccc3F)CC2)nc(C)n1	-10.81

SMILES	Percent Effect [%]
Clc1snnc1CN(Cc1cccs1)C1CC1	-103.1
CCn1ccnc1C1CCN(Cc2cccc(C)n2)CC1	-98.55
c1ccc(OCc2nc(CNCCn3cccn3)cs2)cc1	20.38
CC1=C(c2ccc(C)cc2)S(=O)(=O)N=C1N1CCc2ccccc21	-28.82
Cn1c2c(c(=O)n1C)CN(C(=O)c1cccc(F)c1)CCC2	-64.91
CC(C)(C)n1ncc2c1NC(=O)CC2c1c(F)cccc1F (configuration not stated)	-175.8
COC1CCN(CCNC(=O)NC(C)c2cccc(Cl)c2)CC1 (configuration not stated)	23.1
Cc1nc(C2CCCNC2)cc(N(C)CCc2cn[nH]c2)n1 (configuration not stated)	-154.6
Cc1c(C(C)NC2CCOCC2)cnn1-c1ccc(F)cc1F (configuration not stated)	-4.766
CN1CCN(C(=O)c2cc3occc3n2Cc2ccccc2F)CC1	-0.5316
CC(C)(C)c1nccc(C2(c3ccccc3Cl)CCNCC2)n1	75.06
O=C(c1scc2c1OCCO2)N1CCOC(Cc2cccc(F)c2)C1 (configuration not stated)	-44.17
Cc1nn(CC(=O)O)c(C)c1NS(=O)(=O)c1cc2ccccc2s1	-90.75
CC(C)(C)OC(=O)N1CCN(c2nnc(Br)s2)CC1	-125.7
O=C(NC1CC1)C1CCCN(c2cccc(C(F)(F)F)n2)C1 (configuration not stated)	11.64
CCN(C)C[C@@H]1CN(Cc2cccc(O)c2)C[C@@H]1CO	-20.19
O=C1NCC2(CCCN(Cc3ccccc3OCCO)C2)O1 (configuration not stated)	-55.51
CCC(O)(CNCc1cc[nH]n1)c1ccc(Br)cc1 (configuration not stated)	76.25
Cc1nc[nH]c1CN1CCN(C(=O)CN2CCCC2)[C@H]2CS(=O)(=O)C[C@H]21	-125.3
CN1C(=O)CC[C@]12CC[C@@H](NC(=O)NCc1cccnc1)CC2.O=C(O)C(F)(F)F	-78.37
Cc1cc(S(C)(=O)=O)c(C)c(S(=O)(=O)N2CCCCCC2)c1	-98.91
COCC(=O)N1CCCC1c1csc(Nc2cnccn2)n1 (configuration not stated)	-55
O=C(C1CC1)N1CCCN(c2ncnc3c2CCNCC3)CC1	-49.17
CCN(CC)c1nc(C)cc(C(=O)Nc2cnn(CC)c2)n1	-148

Source: ChEMBL document CHEMBL3988442, “University of Dundee, Small-Polar-MMV Screening Library” (2021)
